{"source": "PubChem BioAssay (NCATS)", "note": "Inconclusive results are not listed. Values without a mark were called inactive. Active and inactive are the calls of the source. The call rests on the fitted dose curve; in most records, active means well fitted inhibition curve with a large enough effect; inconclusive means small, poorly fitted or top-dose-only effect; inactive means no such curve, though single readings can be large or run the other way. Potency means the concentration at half of the fitted maximal effect.", "data": [{"assay": "BET inhibitor-based combinations targeting novel dependencies in MECOM-rearranged (r) AML: HNT-34 cell line (AID 2202234); further: nearly all actives have a fitted effect of over 35% in size;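 on viability (% of control): plate controls were vehicle wells for no effect and cell-free wells for full effect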", "conditions": "HNT-34 AML viability, CellTiter-Glo luminescence, 48 h; series mostly up to 46 µM; viability (% of control): at the top concentration", "in_short": "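Each compound is tested in an 11-point concentration series against 500 seeded cells/well for 48 hr. The luminescent viability signal is normalized to DMSO and blank wells, then reduced to AUC and a cell-line-centred Z-AUC.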", "units": {"viability (% of control)": "%"}, "values": [{"smiles": "Cc1ccsc1C(=CCCN1CCC[C@@H](C(=O)O)C1)c1sccc1C", "viability (% of control)": 94.5}, {"smiles": "CC(C)C[C@@H](N)[C@H](O)C(=O)N[C@H](C(=O)N[C@H](C(=O)N[C@@H](CC(=O)O)C(=O)O)C(C)C)C(C)C", "viability (% of control)": 101}, {"smiles": "CC(=O)OC[C@@H]1O[C@@H](n2ccc(=O)[nH]c2=O)[C@H](OC(C)=O)[C@H]1OC(C)=O", "viability (% of control)": 98.1}, {"smiles": "C[C@H](NC(=O)Cc1cc(F)cc(F)c1)C(=O)N[C@H](C(=O)OC(C)(C)C)c1ccccc1", "viability (% of control)": 99.8}, {"smiles": "CCc1cc(-c2n[nH]c(C)c2-c2ccc3c(c2)OCCO3)c(O)cc1O", "Potency": "14.8 µM (active)"}, {"smiles": "CCOc1ccccc1N=Nc1c(C)[nH]n(-c2nc(-c3ccccc3)cs2)c1=O", "viability (% of control)": 96.4}, {"smiles": "O=C(O)C1=CC(O)C(O)[C@H](O)C1", "note": "(some centres not stated)", "viability (% of control)": 99.6}, {"smiles": "CCCCC(CC)COC(=O)C(C#N)=C(c1ccccc1)c1ccccc1", "note": "(configuration not stated)", "viability (% of control)": 103}, {"smiles": "CC1(C)O[C@@H]2C[C@H]3[C@@H]4CCC5=CC(=O)C=C[C@]5(C)[C@@]4(F)[C@@H](O)C[C@]3(C)[C@]2(C(=O)CO)O1", "viability (% of control)": 88.6}, {"smiles": "COc1ccc2cccc(CCNC(C)=O)c2c1", "viability (% of control)": 105}, {"smiles": "Cc1cnc(C(=O)O)c[n+]1[O-]", "viability (% of control)": 110}, {"smiles": "Nc1cc(C(Cl)=C(Cl)Cl)c(S(N)(=O)=O)cc1S(N)(=O)=O", "viability (% of control)": 99}, {"smiles": "CC(COc1ccccc1)N(CCCl)Cc1ccccc1", "note": "(configuration not stated)", "Potency": "16.6 µM (active)"}, {"smiles": "Nc1ccc(S(N)(=O)=O)cc1", "viability (% of control)": 93}, {"smiles": "CC(=O)SCC(Cc1ccccc1)C(=O)NCC(=O)OCc1ccccc1", "note": "(configuration not stated)", "viability (% of control)": 103}, {"smiles": "Cc1nnc(NS(=O)(=O)c2ccc(N)cc2)s1", "viability (% of control)": 90.5}, {"smiles": "CNNCc1ccc(C(=O)NC(C)C)cc1", "viability (% of control)": 105}]}]}
